This is part of a sample that, as a whole, favours compounds with a hit. Of some 79,000 tested, about 15% had one in any assay. Values without a mark were called inactive. The source made the active and inactive calls. Rule as the data show it: active = growth inhibition above about 70%; inactive = the rest.
assay: NCI Yeast Anticancer Drug Screen. Data for the rad50EPP+ strain (AID 151);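 also: 0% = growth of vehicle-treated control cultures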; conditions: S. cerevisiae rad50 mutant strain, at 33.0 µM, stronger effect = higher value
Summary of the method: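 Growth inhibition read against vehicle controls in rad50EPP+ yeast, a strain altered in DNA damage repair, after compound exposure.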

Row | SMILES | growth inhibition
1 | CCS(=O)(=O)c1ccc(/C=C/C=N/NC(=S)NCC(C)C)cc1 | 6%
2 | CCC(=O)Oc1c(Cl)cc(Cl)c2ccccc12 | 15%
3 | COc1cc2c3c(cccc3c1)C(=O)N(CCN(C)C)C2=O | 34%
4 | CN(C)c1ccc(C(C#N)=C(C#N)C#N)cc1 | 15%
5 | O=C(CCCN1CCC2(CC1)CC(=O)N(N1CCCCCC1)C2=O)c1ccc(F)cc1 | -1%
6 | O=C1C2C(C(=O)N1c1ccc(OCc3ccccc3)cc1)C1c3ccccc3C2C2CCCCN21 (configuration not stated) | 1%
7 | CCN(CC)CCC(=O)c1ccc(Oc2ccc(F)cc2)cc1 | 36%
8 | O=Nc1c(NO)ccc2nn(-c3ccccc3)nc12 | 65%
9 | CC(=O)SCCC[Si](C)(C)CCCSC(C)=O | 11%
10 | O=C(O)C1CCCCC1c1c2ccc(=O)c(O)c-2oc2c(O)c(O)ccc12 (configuration not stated) | -39%
11 | Cc1ccc(NN(NC(=O)OC(C)C)C(=O)OC(C)C)cc1 | 50%
12 | O=C1c2ccccc2C(=O)c2cc(CBr)ccc21 | 94% (active)
13 | Cc1c(C(Cc2ccccc2N(C)C(=O)/C=C\C(=O)O)c2c[nH]c3ccccc23)c2ccccc2n1C (configuration not stated) | -6%
14 | CC(C)/C(Cl)=N\OC(=O)Nc1ccc(F)cc1 | 57%
15 | O=C1OC(=O)C2CCCC3CCCC1C32 (configuration not stated) | 90% (active)
16 | CCOC(=O)C(NC(=O)c1ccccc1)(N1CCN(c2cc3c(cc2F)c(=O)c(C(=O)O)cn3C2CC2)CC1)C(F)(F)F (configuration not stated) | 2%
17 | COc1ccc(NC(=S)N/N=C(\c2ccccc2)c2ccccn2)cc1 | 3%
